# Compounds with a hit are over-represented: about 0.82% of the library has one in this group of screens.
# Keap1 Nrf2 FP: disrupts human Keap1 binding to Nrf2 peptide; 0.15% of 340,000 active; inhibition, % at 9.4 µM; Keap1 Kelch-Nrf2 peptide fluorescence polarization, 1536-well; AID 504523; Q14145; in the data active = inhibition above about 12%;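 also: human Keap1 Kelch domain with fluorescein labeled Nrf2 9mer peptide probe; 0% = neutral control wells and 100% = peptide positive control; higher means more block of Keap1 binding to Nrf2 peptide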
# Target sequence (Q14145 whole entry, looked up, the tested form may be a part): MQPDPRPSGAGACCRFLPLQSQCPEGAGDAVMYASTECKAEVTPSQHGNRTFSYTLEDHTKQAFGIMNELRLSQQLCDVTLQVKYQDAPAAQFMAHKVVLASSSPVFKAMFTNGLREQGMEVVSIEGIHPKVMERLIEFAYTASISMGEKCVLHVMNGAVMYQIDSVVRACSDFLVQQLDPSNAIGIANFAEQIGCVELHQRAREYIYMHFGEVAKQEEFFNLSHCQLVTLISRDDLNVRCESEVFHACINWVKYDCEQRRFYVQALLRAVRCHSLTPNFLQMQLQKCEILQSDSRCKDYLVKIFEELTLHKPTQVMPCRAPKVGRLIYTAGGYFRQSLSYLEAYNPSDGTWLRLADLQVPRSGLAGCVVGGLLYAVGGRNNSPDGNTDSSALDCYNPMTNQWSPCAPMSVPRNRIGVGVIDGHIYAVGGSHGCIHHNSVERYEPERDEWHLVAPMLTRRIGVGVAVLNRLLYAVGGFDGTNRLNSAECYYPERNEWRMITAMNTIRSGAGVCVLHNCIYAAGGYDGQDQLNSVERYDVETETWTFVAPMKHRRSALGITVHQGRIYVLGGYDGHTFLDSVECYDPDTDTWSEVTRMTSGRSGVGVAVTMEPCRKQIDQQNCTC
# C-LANA FP: inhibitors of KSHV LANA C-terminal domain DNA binding; inhibition, % at 9 µM; MBP-C-LANA/FAM-LBS DNA binding, fluorescence polarization; 0.078% of 340,000 active; AID 504423;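 active = highest replicate inhibition at or above 60% at 9 µM, even if other replicates fall short; inactive = all replicates below 60% inhibition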;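 also: 0% = neutral control wells and 100% = 4 µM acridine orange control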
# RTF Ca sens inh: cardiac RTF calcium desensitization; P19429+P45379; IANBD-labeled cardiac RTF, Ca2+ fluorescence; inhibition, % at 7.15 µM; 0.12% of 340,000 active; AID 493244;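 active = inhibition above the mean inhibition of all tested compounds plus 3 SD, cut at about 17% in these data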;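 also: assay run at fixed EC70 calcium of 1.6 mM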
# cardiac RTF act: increases calcium sensitivity of human cardiac regulated thin filaments; P19429+P45379; IANBD-labeled TnC RTF fluorescence at EC20 calcium; 0% EC20 calcium, 100% full calcium; activation, % at 7.2 µM; 0.24% of 340,000 active;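 active = activation above the mean over all tested compounds plus 3 SD, cut at about 30% in these data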;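 also: rise in fluorescence read as greater calcium sensitivity of cardiac thin filaments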
# E coli Lon inh: inhibits E. coli Lon protease; inhibition, % at 7.94 µM; purified E. coli Lon protease, fluorescence polarization; 0.42% of 360,000 active; P0A9M0; AID 602123; in the data active = inhibition above about 13%, passing the limit was not always enough;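 also: 0% = enzyme with probe and DMSO and 100% = no enzyme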
# The depositor's hits bear a star; i = inactive; ? = inconclusive; . = not tested or not shown; + = active, no number.
SMILES,Keap1 Nrf2 FP,C-LANA FP,RTF Ca sens inh,cardiac RTF act,E coli Lon inh
CC(=O)c1cccc2c1OC(C)C(=O)N2Cc1ccc(Cl)cc1 (stereo not given),.,.,.,.,-2
COc1ccc(-n2nc3c(N4CCC(C(=O)NCc5ccco5)CC4)nnc(C)c3c2C)cc1,-5,0,-2,30*,0
Fc1ccc(Br)cc1C1C=C(c2ccc(Br)s2)Nc2ncnn21 (stereo not given),-3,1,-69,73*,-23
COc1ccc2nc3cccc(OC)c3nc2c1,-4,0,0,2,7
Cc1cc(C=C2C(=O)c3ccccc3C2=O)c(C)n1-c1ccccc1,2,2,-15,45*,-15
CN1CCC/C1=C/C=C1\SC(=S)NC1=O,-172,-45,i,471*,i
Cc1ccc([C@@H]2C3COCC=C3C(C#N)=C(N)C2(C#N)C#N)o1 (stereo not given in full),6,24,-41,18,69*
O=C(Cc1cccs1)N1CCN(S(=O)(=O)c2cc(Cl)ccc2Cl)CC1,-2,-1,-3,51*,-1
CCn1c(=O)c(C(=O)CN2CCCc3ccccc32)c(N)n(Cc2ccccc2)c1=O,-5,1,-67,31*,-33
Cc1nc2c(=O)[nH]c(=S)[nH]c2[nH]c1=O,?,103*,2,-13,-204
Cc1ccc(S(=O)(=O)N[C@H](C(=O)Oc2ccc3c(C(F)(F)F)cc(=O)oc3c2)c2ccccc2)cc1,0,12,-13,3,20*
CC1(C(=O)NS(=O)(=O)c2ccc3ccccc3c2)CCN1C(=O)Cc1ccc(-c2ccccc2)cc1 (stereo not given),.,.,.,.,8
N#CC1=C(N)SC(N)=C(C#N)C1Cc1ccccc1,-24,-5,-73,43*,-275
O=c1oc2cc(O)ccc2cc1-c1nc2c(s1)CCc1ccccc1-2,-2,16,i,897*,.
CCc1nc2ccc(C(=O)NCCN3CCNC3=O)cn2c1N(CCC(C)C)CCN(C)C,.,.,.,.,9
Cc1ccccc1S(=O)(=O)NC(=O)C1(C)CCN1C(=O)CC1CCCCC1 (stereo not given),.,.,.,.,4
Cc1noc(C)c1S(=O)(=O)N(C)C[C@H]1OCc2cnnn2CCCC(=O)N([C@H](C)CO)C[C@H]1C,.,.,.,.,7
COc1cc(OC)cc(C(=O)N(Cc2ccco2)c2c(N)n(Cc3ccccc3)c(=O)[nH]c2=O)c1,-5,-3,-50,31*,-4
CCN(CC)c1ccc(/C=C/C(=O)C2C(=O)C=C(C)OC2=O)cc1 (stereo not given),-155,-31,-122,128*,-244
S=c1c2c(nc3nc[nH]n13)CCC2,-2,63*,-12,2,10
COc1ccc(CCNC(=O)c2ccc3nc(-c4ccco4)c(-c4ccco4)nc3c2)cc1OC,5,10,20*,-4,-4
CCN(CC)c1ccc(/C=C(/C#N)c2nc3ccc(C)cc3[nH]2)c(OC(C)C)c1,-12,1,-459,174*,-446
CN(C)C(=O)c1cccc(-c2cnc3c(NC=O)cc(-c4ccc(N(C)C)cc4)cn23)c1,.,.,.,.,-68
Cc1nn(Cc2c(F)c(F)c(F)c(F)c2F)c(C)c1NC(=O)c1nn(C)c(C)c1Br,2,-1,2,47*,9
O=C(Nc1ccc(F)c(Cl)c1)c1cc(C2CCCCN2C(=O)c2ccc3c(c2)CCO3)on1 (stereo not given),.,.,.,.,-1
SMILES,Keap1 Nrf2 FP,C-LANA FP,RTF Ca sens inh,cardiac RTF act,E coli Lon inh
Cn1nc(N)c2c(-c3ccc(Cl)cc3)c(C#N)c(N)nc21,1,-1,-1,11,0
Cc1ccc(OCC(=O)O)c(-n2nc3ccccc3n2)c1,-1,0,4,-1,-4
O=C(NC1CCCCC1)C1c2ccccc2OCC(=O)N1CCc1ccccc1 (stereo not given),.,.,.,.,-13
CC(C)(C)NC(=O)C(c1ccc(O)cc1)N(Cc1ccc2c(c1)OCO2)C(=O)CCl (stereo not given),.,.,.,.,-8
CC(C)(C)c1ccccc1NC(=O)c1ccc(-n2cncn2)c([N+](=O)[O-])c1,-5,1,-3,-2,0
O=C1Nc2ccccc2CN2C(=O)c3cc(Cl)ccc3NC(=O)C12 (stereo not given),.,.,.,.,-1
CCN(CC)c1ccc(/C=C(\C#N)C(N)=S)cc1,-57,-9,-282,200*,-224
COc1ccc(-n2cnnc2SCC(=O)NC2CC2)cc1,.,.,.,.,-7
Cn1cc(/C=C2\SC(=S)N(NC(=O)c3cccc(Cl)c3)C2=O)c2ccccc21,2,0,-34,45*,-68
CC1(C(=O)NS(=O)(=O)c2ccccc2Cl)CCN1C(=O)CC1CCCC1 (stereo not given),.,.,.,.,-1
O=C(c1ccc2c(c1)CCN2S(=O)(=O)c1ccccc1)N1CCN(c2ccccc2)CC1,3,-1,-6,4,-15
COc1ccc(CNC(=O)c2ccc(CS(=O)Cc3ccc(Cl)cc3)o2)cc1 (stereo not given),-1,1,3,-2,2
Clc1ccc(-c2nc3c4ccccc4ccn3c2Cc2ccccc2)cc1,.,.,.,.,-10
CCN1/C(=C\c2ccc3cc(C)ccc3[n+]2CC)Sc2cc(C)c(C)cc21,-17,-69,-104,58*,-140
O=C(O)CN1C(=O)/C(=C\c2cc(Br)ccc2OCc2ccc([N+](=O)[O-])cc2)SC1=S,1,78*,1,-15,-12
CC[n+]1c(/C=C2\Sc3ccccc3N2C)ccc2cccc(C)c21,-39,-75,-105,46*,-149
CC1(C(=O)NS(=O)(=O)c2cccc(F)c2)CCN1C(=O)CC1CCCC1 (stereo not given),.,.,.,.,8
N#C/C(=C\c1ccc(O)cc1)C(=O)N1CCCC1,-4,-1,-3,0,4
N#C/C(=C\C=C\c1ccccc1)c1nc(-c2ccc3c(c2)OCO3)cs1,0,4,-24,34*,-34
CCNC(=O)C1(C)CCN(C(=O)c2ccc(OC(F)F)cc2)C1 (stereo not given),.,.,.,.,14
COc1cccc(CNC(=O)[C@@H]2CCCN2C(=O)[C@@H]2CCCN2C(=O)OC(C)(C)C)c1,.,.,.,.,3
CCC/C(C#Cc1ccc(N(C)C)cc1)=C1/c2ccccc2C(=O)N1c1ccccc1,-5,5,-60,114*,-163
O=C(Nc1ccc2c(c1)OCCO2)c1cccc(Cl)c1Cl,-2,0,1,39*,4
CCN1CCN(Cc2c(O)ccc3c2O/C(=C\C=C\c2ccccc2OC)C3=O)CC1,-139,1,-150,166*,-40
COc1cc(N2CCCC2)c(OC)cc1/C=C(/C#N)c1ccc(Br)cc1,0,8,-15,30*,-60
O=C(Nc1ccncc1)c1cc(S(=O)(=O)N2CCCCC2)ccc1Cl,1,-1,-8,-1,6
CCN1CCN(CC(=O)Nc2cc(C)on2)CC1,-4,0,4,1,-15
N#CC1=C(N)C(C#N)(C#N)C(c2cccnc2)C2CC(c3ccccc3)CC=C12 (stereo not given),0,11,-21,3,18*
NNC(=O)c1cc(O)c(O)c(O)c1,-3,81*,-3,2,-8
